Values without a mark were called inactive. Active and inactive are the calls of the source.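 How the source made its calls, unless noted: active means inhibition above 50%; inactive means the rest.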
Assay: antimalarial activity against Dd2 strain (AID 2302;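 active means growth inhibition above 50% at the single 2 µM test dose, taken to imply half-maximal potency below 2 µM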;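 further: 0% = DMSO untreated growth and 100% = chloroquine plus artemisinin killed control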)
Conditions: P. falciparum Dd2 in RBCs, LDH growth readout, 72 h; at 2 µM; active compounds read high

SMILES	growth inhibition
CSC1=NC(=Nc2ccccc2C)C2(CCC(C(C)(C)C)CC2)N1c1ccccc1Cl (stereo not given)	89% (active)
O=C(Nc1ccc(F)cc1)c1cnc(N2CCN(c3ccncc3)CC2)c(Cl)c1	81% (active)
CC1Cc2ccccc2N1CC(=O)Nc1cc(C(F)(F)F)ccc1-n1cncn1 (stereo not given)	97% (active)

Assay: HepG2 cytotoxicity, primary screen, cytotoxicity control for P. falciparum antimalarial project, cell-based, ATP luminescence (AID 2303);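 further: 0% = DMSO wells and 100% = digitonin-killed cells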
Conditions: HepG2 viability, 24-48 h, at 10 µM, active compounds read high

SMILES	inhibition
COCCNCc1cccc(-c2ccc(CNC3CCN(Cc4ccccc4)CC3)cc2)c1	34%
CCC(C)C#Cc1c(C)nc(N)nc1N (stereo not given)	53% (active)
Cc1cc(NC(=O)NCCN2CCC(NS(=O)(=O)c3ccccc3Cl)C2)c2ccccc2n1 (stereo not given)	1%
O=C(CCc1ccccc1)NC(c1ccc(Cl)cc1)c1ccc2cccnc2c1O (stereo not given)	59% (active)
Fc1ccc2nc(-c3ccc(-c4cccc(CN5CCCCC5)c4)cc3)[nH]c2c1	10%
O=C(Nc1ccc(-c2nc3ccccc3[nH]2)cc1)C1CCCN(C2CCC2)C1 (stereo not given)	-1%
NC(=O)C1CCN(Cc2ccc(-c3ccc(-c4nc5ccc(C(F)(F)F)cc5[nH]4)cc3)cc2)CC1	25%
COc1ccc(-c2cccc(NC(=O)c3ccc(Cl)cc3)c2)cc1CNC(C)C	53% (active)
COc1ccc(CNC2CCN(C)CC2)cc1-c1ccc(S(=O)(=O)NCCc2ccccn2)c(F)c1	3%
Cc1cnc(NCCc2ccc(F)cc2)nc1N[C@@H](CC(C)C)C(=O)Nc1ccccc1	19%
Oc1ccc(Br)cc1-c1nc2ccc(Cl)cc2nc1-c1cc(Br)ccc1O	-4%
COc1ccc(CNC2CCN(C)CC2)cc1-c1cccc(S(=O)(=O)NCc2ccccc2)c1	43%
